Where “and” joins values, the source holds several entries; their conditions need not be identical. Identical values can stand only once. Inconclusive results are not listed. Entries that show only a call come without a potency. Some compounds were tested as several samples or in several runs, with calls that do not always agree. Calls of active or inactive are those of the source. Calls come from the whole dose curve; as a rule, active = well fitted inhibition curve with a large enough effect in the repeat runs; inconclusive = weak or mixed curves; inactive = no such curve, though single readings can be large or run the other way.

The results in this text go back to PubChem BioAssay (Tox21).
Potency is the fitted concentration of half-maximal effect.

The target in the test is Cytochrome P450 2D6 (Homo sapiens) (UniProt P10635). Kind of test: Cytochrome P450 Family 2 Subfamily D Member 6 (CYP2D6) small molecule antagonists: luciferase reporter qHTS assay (AID 1671196). Note: nearly all actives have a fitted effect of over 50% in size. To be noted: P450-Glo CYP2D6 enzyme assay, luciferin luminescence, 1 h; series mostly up to 115 µM. An outline of the steps: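 Test chemicals meet CYP2D6 plus proluciferin substrate (10 min, RT); NADPH regenerating solution then drives turnover for 1 h. Detection reagent halts the reaction; luminescence measured after 20 min.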
Sequence of Cytochrome P450 2D6 (Homo sapiens) (P10635 whole entry, looked up): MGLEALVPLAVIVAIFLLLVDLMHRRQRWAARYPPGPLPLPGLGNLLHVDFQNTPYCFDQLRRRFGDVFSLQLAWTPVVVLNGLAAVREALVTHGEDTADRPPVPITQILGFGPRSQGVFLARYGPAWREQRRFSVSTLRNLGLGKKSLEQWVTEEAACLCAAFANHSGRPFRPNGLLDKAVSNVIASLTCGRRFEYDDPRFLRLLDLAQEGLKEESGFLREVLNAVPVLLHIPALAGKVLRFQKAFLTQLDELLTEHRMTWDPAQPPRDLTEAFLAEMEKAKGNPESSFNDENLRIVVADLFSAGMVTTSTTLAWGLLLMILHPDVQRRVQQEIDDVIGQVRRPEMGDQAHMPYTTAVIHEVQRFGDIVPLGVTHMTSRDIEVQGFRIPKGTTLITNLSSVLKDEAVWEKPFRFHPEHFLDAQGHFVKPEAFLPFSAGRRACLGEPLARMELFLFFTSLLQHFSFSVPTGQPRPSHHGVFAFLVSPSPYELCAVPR
For orientation: A reporter such as luciferase makes a cellular process visible.
As for `CCOc1ccc(C(=O)OCCN(CC)CC)cc1`, the Potency is 1.55 µM (active).
Regarding `CCCCCCOC(=O)CCCCC(=O)OCCCCCC`, the Potency entry is “inactive”.
`CC1(C)C(O)C(C)(C)C1O` (centres undefined): the Potency result was “inactive”.
Regarding `Cc1[nH]c(=O)c(C#N)cc1-c1ccc2nccn2c1`, the Potency entry was “inactive”.
With `CCCCCCCCCCCCCC=O`, the Potency is 2.78 µM (active).
Regarding `CN1CC(=O)NC1=N`, the Potency entry is “inactive”.
As to `CCCCCOC(=O)CCCCC`, the Potency result is “inactive”.
Take `CC/C=C\CC/C=C/CO`: the Potency entry is “inactive”.
Same read-out and setting: then `CC(C)(c1ccc(O)cc1)c1ccc(O)cc1`, with “inactive and 64.4 µM (active)”; and `C[C@@H]1CCN(C(=O)[C@H](CCCN=C(N)N)NS(=O)(=O)c2cccc3c2NC[C@H](C)C3)[C@@H](C(=O)O)C1`, with “inactive”.
As for `CC(C)=CCCC(C)CC(=O)O` (centres undefined), the Potency entry was “inactive”.
As for `CCCC(=O)O[C@]1(C(=O)CO)CC[C@H]2[C@@H]3CCC4=CC(=O)CC[C@]4(C)[C@H]3[C@@H](O)C[C@@]21C`, the Potency entry is “inactive”.
Regarding `CCC(C)S` (centres undefined), the activity change, negative = inhibition is -10.7% [at 4.07 µM] (inactive).
Turning to `COc1cc(C(=O)N2CCCCCCC2)cc(OC)c1OC`, the Potency result was “inactive”.
On to `c1cnc(N2CCN(Cc3ccc4c(c3)OCO4)CC2)nc1`, for which the Potency was 1.23 µM (active).
Take `CN(C)CCCNCCCN(C)C`: the Potency is 20 µM (active).
For `CCOC(=O)Nc1ccc(NCc2ccc(F)cc2)nc1N`, the Potency was 3.09 µM (active).
Regarding `CC(C)CNCC(C)C`, the Potency result was “inactive”.
Turning to `C=CCOCC(CC)(CO)COCC=C`, the Potency entry was “inactive”.
Consider `CCSC(=O)N(CC(C)C)CC(C)C`, for which the Potency entry is “inactive”.
Regarding `N[C@H]1CN(c2c(F)cc3c(=O)c(C(=O)O)cn(C4C[C@H]4F)c3c2Cl)CC12CC2` (some centres undefined), the Potency entry was “inactive”.
Consider `NS(=O)(=O)c1cc(C(=O)NN2C[C@H]3[C@H]4CCC(C4)[C@H]3C2)ccc1Cl`, for which the Potency entry was “inactive”.
On the same count and under the same terms, then `CC(NC(CCc1ccccc1)C(=O)O)C(=O)N1C(=O)N(C)CC1C(=O)O` (centres undefined), with “inactive”.
With `CC(C)NC(=O)NC(C)C`, the Potency entry is “inactive”.
Take `CCCN1CCCC[C@H]1C(=O)Nc1c(C)cccc1C`: the Potency is 4.9 µM (active).
As to `NS(=O)(=O)c1ccccc1Cl`, the Potency entry was “inactive”.
In the case of `O=C1NC(=O)[C@@]2(CCOc3ccc(F)cc32)N1`, the Potency result was “inactive”.
On the same count and under the same terms, then `Nc1nc2c(ncn2COC(CO)CO)c(=O)[nH]1`, with “inactive”; and `CCOC(=O)[C@H](CCc1ccccc1)N[C@@H](C)C(=O)N1[C@H](C(=O)O)C[C@@H]2CCC[C@@H]21`, with “inactive”; and `CC(C)(C)c1ccc(O)c(O)c1`, with 23.8 µM (active).
Turning to `COC(=O)c1ccc(C)cc1C1=NC(C)(C(C)C)C(=O)N1` (centres undefined), the Potency entry is “inactive”.
Take `C=C[Si](OC(=C)C)(OC(=C)C)OC(=C)C`: the Potency result is “inactive”.
`CCC(=O)OC(C)c1ccccc1` (centres undefined): the Potency result is “inactive”.
Regarding `CC(C(=O)O)c1ccc(CC2CCCC2=O)cc1` (centres undefined), the Potency result is “inactive”.
